Structures can show the parent of a compound that is named as a salt.
Experiments:
Assay in all cases: cell proliferation relative to vehicle (% of vehicle); higher = less growth inhibition
Conditions in all cases: 72 h
[1] = test system: U2932 TK216-resistant clone 2
How it was run: (§1)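 A targeted inhibitor library of 348 compounds was tested on the ABC-DLBCL line U2932, both parental and two clones made resistant to an ETS-targeting agent by repeated exposure over almost a year. Cells were grown at 37°C and 5% CO2 in medium with 10% FBS, then treated at 500 nM or 50 nM for 72 h. MTT was added for 4 h, stopped with 25% SDS, and absorbance was read on a Cytation 3. Proliferation is reported as percent of proliferating cells relative to vehicle (DMSO).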

[2] = test system: U2932 TK216-resistant clone 3
How it was run: as §1

U2932 parental = test system: U2932 parental
How it was run: as §1

SMILES: COc1cc2nccc(Oc3ccc(NC(=O)C4(C(=O)Nc5ccc(F)cc5)CC4)cc3)c2cc1OC
- cell proliferation ([1]; 50 nM): 102
- cell proliferation ([1]; 500 nM): 98
- cell proliferation ([2]; 50 nM): 100
- cell proliferation ([2]; 500 nM): 106
- cell proliferation (U2932 parental; 50 nM): 95.4
- cell proliferation (U2932 parental; 500 nM): 99.2

SMILES: CN1CCCN(C(=O)c2cccc(-c3ccc(/C=C4/C(=O)Nc5ccc(Cl)cc54)o3)c2)CC1
- cell proliferation ([1]; 50 nM): 105
- cell proliferation ([1]; 500 nM): 80.8
- cell proliferation ([2]; 50 nM): 97
- cell proliferation ([2]; 500 nM): 88.5
- cell proliferation (U2932 parental; 50 nM): 104
- cell proliferation (U2932 parental; 500 nM): 96.5

SMILES: COc1cc([C@@H]2c3cc4c(cc3[C@@H](O[C@@H]3O[C@@H]5CO[C@@H](C)O[C@H]5[C@H](O)[C@H]3O)[C@H]3COC(=O)[C@H]23)OCO4)cc(OC)c1O [Etoposide]
- cell proliferation ([1]; 50 nM): 95.7
- cell proliferation ([1]; 500 nM): 53.8
- cell proliferation ([2]; 50 nM): 99.3
- cell proliferation ([2]; 500 nM): 74.9
- cell proliferation (U2932 parental; 50 nM): 93.3
- cell proliferation (U2932 parental; 500 nM): 68.8

SMILES: COc1cc(Nc2ncc(F)c(Nc3ccc4c(n3)NC(=O)C(C)(C)O4)n2)cc(OC)c1OC
- cell proliferation ([1]; 50 nM): 108
- cell proliferation ([1]; 500 nM): 97.1
- cell proliferation ([2]; 50 nM): 103
- cell proliferation ([2]; 500 nM): 103
- cell proliferation (U2932 parental; 50 nM): 87.9
- cell proliferation (U2932 parental; 500 nM): 82.1

SMILES: COCCOc1ccc2c(c1)ncn2-c1ccc2cccc(N3CCC(N)CC3)c2n1
- cell proliferation ([1]; 50 nM): 107
- cell proliferation ([1]; 500 nM): 106
- cell proliferation ([2]; 50 nM): 103
- cell proliferation ([2]; 500 nM): 94
- cell proliferation (U2932 parental; 50 nM): 99.8
- cell proliferation (U2932 parental; 500 nM): 90.4

SMILES: Cc1cc(Nc2cc(N3CCN(C)CC3)nc(/C=C/c3ccccc3)n2)n[nH]1 [ENMD-2076 L-(+)-Tartaric acid]
- cell proliferation ([1]; 50 nM): 101
- cell proliferation ([1]; 500 nM): 61.9
- cell proliferation ([2]; 50 nM): 105
- cell proliferation ([2]; 500 nM): 57.2
- cell proliferation (U2932 parental; 50 nM): 99
- cell proliferation (U2932 parental; 500 nM): 47.6

SMILES: CC[C@@]1(O)C(=O)OCc2c1cc1n(c2=O)Cc2cc3c(CN(C)C)c(O)ccc3nc2-1 [Topotecan HCl]
- cell proliferation ([1]; 50 nM): 9.75
- cell proliferation ([1]; 500 nM): 5
- cell proliferation ([2]; 50 nM): 12.8
- cell proliferation ([2]; 500 nM): 5.92
- cell proliferation (U2932 parental; 50 nM): 11.1
- cell proliferation (U2932 parental; 500 nM): 2.71

SMILES: Nc1nc(F)nc2c1ncn2[C@@H]1O[C@H](CO)[C@@H](O)[C@@H]1O [Fludarabine]
- cell proliferation ([1]; 50 nM): 107
- cell proliferation ([1]; 500 nM): 97.8
- cell proliferation ([2]; 50 nM): 103
- cell proliferation ([2]; 500 nM): 96.4
- cell proliferation (U2932 parental; 50 nM): 103
- cell proliferation (U2932 parental; 500 nM): 97.3

SMILES: O=S(=O)(O)CCS [Mesna]
- cell proliferation ([1]; 50 nM): 110
- cell proliferation ([1]; 500 nM): 116
- cell proliferation ([2]; 50 nM): 101
- cell proliferation ([2]; 500 nM): 103
- cell proliferation (U2932 parental; 50 nM): 95.4
- cell proliferation (U2932 parental; 500 nM): 103

SMILES: COc1ccc(C2=N[C@@H](c3ccc(Cl)cc3)[C@@H](c3ccc(Cl)cc3)N2C(=O)N2CCNC(=O)C2)c(OC(C)C)c1 [Nutlin-3]
- cell proliferation ([1]; 50 nM): 106
- cell proliferation ([1]; 500 nM): 97.3
- cell proliferation ([2]; 50 nM): 109
- cell proliferation ([2]; 500 nM): 103
- cell proliferation (U2932 parental; 50 nM): 99.8
- cell proliferation (U2932 parental; 500 nM): 99.6

SMILES: CCc1cncnc1N1CCN(Cc2nc3ccc(C(F)(F)F)cc3[nH]2)CC1
- cell proliferation ([1]; 50 nM): 100
- cell proliferation ([1]; 500 nM): 101
- cell proliferation ([2]; 50 nM): 96
- cell proliferation ([2]; 500 nM): 100
- cell proliferation (U2932 parental; 50 nM): 88.9
- cell proliferation (U2932 parental; 500 nM): 92

SMILES: CO[C@H]1/C=C\C=C(/C)C(=O)NC2=CC(=O)C(NCCN(C)C)=C(C[C@@H](C)C[C@H](OC)[C@H](O)[C@@H](C)/C=C(\C)[C@@H]1OC(N)=O)C2=O [17-DMAG (Alvespimycin) HCl]
- cell proliferation ([1]; 50 nM): 46.7
- cell proliferation ([1]; 500 nM): 3.06
- cell proliferation ([2]; 50 nM): 42.3
- cell proliferation ([2]; 500 nM): 17
- cell proliferation (U2932 parental; 50 nM): 67
- cell proliferation (U2932 parental; 500 nM): 3.09

SMILES: COc1cc(Nc2nc3ccccc3nc2NS(=O)(=O)c2ccc(NC(=O)c3ccc(C)c(OC)c3)cc2)cc(OC)c1
- cell proliferation ([1]; 50 nM): 98.5
- cell proliferation ([1]; 500 nM): 106
- cell proliferation ([2]; 50 nM): 104
- cell proliferation ([2]; 500 nM): 103
- cell proliferation (U2932 parental; 50 nM): 105
- cell proliferation (U2932 parental; 500 nM): 104

SMILES: C[C@@H](Oc1cc(-n2cnc3ccc(CN4CCN(C)CC4)cc32)sc1C(N)=O)c1ccccc1C(F)(F)F
- cell proliferation ([1]; 50 nM): 8.44
- cell proliferation ([1]; 500 nM): 10
- cell proliferation ([2]; 50 nM): 5.99
- cell proliferation ([2]; 500 nM): 14.8
- cell proliferation (U2932 parental; 50 nM): 8
- cell proliferation (U2932 parental; 500 nM): 10.6

SMILES: Cc1cnc(-c2cnc(NCCNc3ccc(C#N)cn3)nc2-c2ccc(Cl)cc2Cl)[nH]1
- cell proliferation ([1]; 50 nM): 101
- cell proliferation ([1]; 500 nM): 97.6
- cell proliferation ([2]; 50 nM): 107
- cell proliferation ([2]; 500 nM): 96.8
- cell proliferation (U2932 parental; 50 nM): 99.8
- cell proliferation (U2932 parental; 500 nM): 95

SMILES: C[C@@H]1C[C@H]2[C@@H]3CCC4=CC(=O)C=C[C@]4(C)[C@@]3(F)[C@@H](O)C[C@]2(C)[C@@]1(O)C(=O)CO [Dexamethasone (DHAP)]
- cell proliferation ([1]; 50 nM): 76.1
- cell proliferation ([1]; 500 nM): 79
- cell proliferation ([2]; 50 nM): 80.9
- cell proliferation ([2]; 500 nM): 71.2
- cell proliferation (U2932 parental; 50 nM): 77.4
- cell proliferation (U2932 parental; 500 nM): 74.2

SMILES: CCC(C)(C)C(=O)O[C@H]1C[C@@H](C)C=C2C=C[C@H](C)[C@H](CC[C@@H]3C[C@@H](O)CC(=O)O3)[C@H]21 [Simvastatin]
- cell proliferation ([1]; 50 nM): 91.4
- cell proliferation ([1]; 500 nM): 88.7
- cell proliferation ([2]; 50 nM): 98.4
- cell proliferation ([2]; 500 nM): 89.1
- cell proliferation (U2932 parental; 50 nM): 90.5
- cell proliferation (U2932 parental; 500 nM): 87.4

SMILES: N#CC[C@H](C1CCCC1)n1cc(-c2ncnc3[nH]ccc23)cn1
- cell proliferation ([1]; 50 nM): 100
- cell proliferation ([1]; 500 nM): 95.4
- cell proliferation ([2]; 50 nM): 103
- cell proliferation ([2]; 500 nM): 108
- cell proliferation (U2932 parental; 50 nM): 96.7
- cell proliferation (U2932 parental; 500 nM): 96.5

SMILES: Oc1ccc(-c2nc(-c3ccc(F)cc3)c(-c3ccncc3)[nH]2)cc1
- cell proliferation ([1]; 50 nM): 109
- cell proliferation ([1]; 500 nM): 105
- cell proliferation ([2]; 50 nM): 96.2
- cell proliferation ([2]; 500 nM): 98.7
- cell proliferation (U2932 parental; 50 nM): 102
- cell proliferation (U2932 parental; 500 nM): 99.2

SMILES: O=C(NOC[C@H](O)CO)c1ccc(F)c(F)c1Nc1ccc(I)cc1F
- cell proliferation ([1]; 50 nM): 101
- cell proliferation ([1]; 500 nM): 101
- cell proliferation ([2]; 50 nM): 96.6
- cell proliferation ([2]; 500 nM): 96
- cell proliferation (U2932 parental; 50 nM): 92.3
- cell proliferation (U2932 parental; 500 nM): 91.5

SMILES: C[C@@H](Nc1cc(F)cc(F)c1)c1cc(C(=O)N(C)C)cc2c(=O)cc(N3CCOCC3)oc12
- cell proliferation ([1]; 50 nM): 111
- cell proliferation ([1]; 500 nM): 83.1
- cell proliferation ([2]; 50 nM): 99.4
- cell proliferation ([2]; 500 nM): 84.5
- cell proliferation (U2932 parental; 50 nM): 99.9
- cell proliferation (U2932 parental; 500 nM): 90.3

SMILES: C[S+]([O-])c1ccc(-c2nc(-c3ccc(F)cc3)c(-c3ccncc3)[nH]2)cc1 (stereo unspecified)
- cell proliferation ([1]; 50 nM): 109
- cell proliferation ([1]; 500 nM): 101
- cell proliferation ([2]; 50 nM): 93.4
- cell proliferation ([2]; 500 nM): 94.4
- cell proliferation (U2932 parental; 50 nM): 106
- cell proliferation (U2932 parental; 500 nM): 101

SMILES: CC[C@H](NC(=O)[C@H](C)NC)C(=O)N1C[C@@H](O)C[C@H]1Cc1c(-c2[nH]c3cc(F)ccc3c2C[C@@H]2C[C@H](O)CN2C(=O)[C@H](CC)NC(=O)[C@H](C)NC)[nH]c2cc(F)ccc12 [Birinapant]
- cell proliferation ([1]; 50 nM): 102
- cell proliferation ([1]; 500 nM): 100
- cell proliferation ([2]; 50 nM): 99.4
- cell proliferation ([2]; 500 nM): 90.9
- cell proliferation (U2932 parental; 50 nM): 103
- cell proliferation (U2932 parental; 500 nM): 101

SMILES: O=C(/C=C/c1ccc(CN(CCO)CCc2c[nH]c3ccccc23)cc1)NO [LAQ824 (Dacinostat)]
- cell proliferation ([1]; 50 nM): 41.2
- cell proliferation ([1]; 500 nM): 5.42
- cell proliferation ([2]; 50 nM): 48.6
- cell proliferation ([2]; 500 nM): 12.4
- cell proliferation (U2932 parental; 50 nM): 33.6
- cell proliferation (U2932 parental; 500 nM): 0.789

SMILES: C=CCNC1=C2C[C@@H](C)C[C@H](OC)[C@H](O)[C@@H](C)/C=C(\C)[C@H](OC(N)=O)[C@@H](OC)/C=C\C=C(/C)C(=O)NC(=CC1=O)C2=O [17-AAG (Tanespimycin)]
- cell proliferation ([1]; 50 nM): 103
- cell proliferation ([1]; 500 nM): 115
- cell proliferation ([2]; 50 nM): 105
- cell proliferation ([2]; 500 nM): 114
- cell proliferation (U2932 parental; 50 nM): 96.7
- cell proliferation (U2932 parental; 500 nM): 107

SMILES: O=C1CCC(N2C(=O)c3ccccc3C2=O)C(=O)N1 (stereo unspecified) [Thalidomide]
- cell proliferation ([1]; 50 nM): 105
- cell proliferation ([1]; 500 nM): 106
- cell proliferation ([2]; 50 nM): 104
- cell proliferation ([2]; 500 nM): 101
- cell proliferation (U2932 parental; 50 nM): 103
- cell proliferation (U2932 parental; 500 nM): 101

— the supplement of paper PMC13172266
